Most compounds without a hit are left out; they make up all but 4.1% or so of the library.
Mot1-301 SUMO: blocks SUMOylation pathway, rescuing yeast Mot1-301 growth; S. cerevisiae Mot1-301 growth rescue, ATP luminescence, 38.5C; percent above DMSO median, 100 means doubled; growth rescue, % at 18.8 µM; hit rate 1% among 320,000; AID 2716;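 active means every valid replicate shows activation above 250% relative to neutral control wells; inactive means the rest, any valid replicate at or below 250%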;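 further: OY570 slx delta 5 strain wells were the positive control but not used for scaling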
MEKK2mut PB1 HTS: signal of MEK5 binding to mutant human MEKK2 PB1 domain; bead flow cytometry, Alexa488-MEK5 binding to MEKK2 mutant; percent response, % at 10 µM; hit rate 0.35% among 290,000; in the data active means percent response above about 24%, passing the limit was not always enough
CHT inh: human CHT choline transport inhibition; Q9GZV3; CHT-expressing cells, membrane potential dye, choline response; active compounds read low; B-score at 10 µM; hit rate 0.86% among 310,000;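 active means B-score over 3 SD under the library average, and starting fluorescence ratio not unusually high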;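 further: choline stimulus applied at its EC90 after an EC20 pre-addition; B-score computed on integrated fluorescence ratio after choline addition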
Target sequence (Q9GZV3 whole entry, looked up): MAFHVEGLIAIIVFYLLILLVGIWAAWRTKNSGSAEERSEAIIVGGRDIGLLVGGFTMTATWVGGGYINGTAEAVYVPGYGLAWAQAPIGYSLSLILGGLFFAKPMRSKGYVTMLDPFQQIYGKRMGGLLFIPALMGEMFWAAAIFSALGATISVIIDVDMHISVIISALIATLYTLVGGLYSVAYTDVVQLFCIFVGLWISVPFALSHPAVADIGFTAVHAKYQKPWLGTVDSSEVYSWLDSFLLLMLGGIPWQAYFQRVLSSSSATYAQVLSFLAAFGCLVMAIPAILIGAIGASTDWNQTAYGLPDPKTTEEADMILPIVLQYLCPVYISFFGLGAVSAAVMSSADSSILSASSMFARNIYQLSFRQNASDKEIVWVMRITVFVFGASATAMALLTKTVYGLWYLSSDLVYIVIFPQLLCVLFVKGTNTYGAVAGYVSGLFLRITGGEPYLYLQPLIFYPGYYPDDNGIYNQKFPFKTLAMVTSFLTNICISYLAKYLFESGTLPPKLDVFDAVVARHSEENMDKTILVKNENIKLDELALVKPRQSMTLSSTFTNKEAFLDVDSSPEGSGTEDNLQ
MEKK3 PB1 HTS: raises or lowers MEK5 binding to the human MEKK3 PB1 domain; Q99759; bead-based flow cytometry, Alexa488-MEK5 binding to MEKK3; actives lie on both sides; 0 = blocked by unlabeled MEK5, 100 = vehicle; binding response (% of control), % at 10 µM; hit rate 1.4% among 290,000; AID 1529;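 active means binding response more than 3 SD above or below the average of its plate-row segment, actives on both sides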;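 further: Alexa488 bead fluorescence after subtracting the streptavidin-only scavenger bead signal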
CHT allo act: human CHT allosteric activation | Q9GZV3 | CHT-expressing cells, membrane potential dye, choline EC20; active compounds read high; LV-AA mutant CHT in HEK293 cells | B-score at 10 µM | hit rate 0.49% among 310,000 | AID 488977;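 active means initial fluorescence not abnormally high and integrated response B-score, plate-corrected, over 3 SD above library mean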
MEKK2 WT-MEK5: raises or lowers MEK5 binding to wildtype human MEKK2 PB1 domain | Q9Y2U5 | bead flow cytometry, Alexa488-MEK5 binding to MEKK2 WT; actives lie on both sides | binding response (% of control), % at 10 µM | hit rate 1.1% among 290,000 | AID 1531; in the data active means binding response below about 67% or above about 130%
MEKK2wt confirm: raises or lowers MEK5 binding to wildtype human MEKK2, retest. shares compounds with MEKK3 PB1 HTS. bead flow cytometry, Alexa488-MEK5 binding to MEKK2 WT; actives lie on both sides. binding response (% of control), % at 10 µM. hit rate 2.4% among 5,900. AID 1892; in the data active means binding response below about 16% or above about 210%; inactive means in between
MEKK2mut confirm: signal of MEK5 binding to mutant human MEKK2, retest. shares compounds with MEKK3 PB1 HTS. bead flow cytometry, Alexa488-MEK5 binding to MEKK2 mutant. percent response, % at 10 µM. hit rate 2% among 5,900; in the data active means percent response mostly above about 71%, no sharp cut-off; inactive means mostly below about 38%;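 further: higher means compound restores mutant binding toward wildtype level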
MEKK3-MEK5 inh: MEKK3-MEK5 PB1 inhibition, single concentration confirmation. binding response (% of control), % at 10 µM. bead flow cytometry, Alexa488-MEK5 binding to MEKK3; active compounds read low. AID 1894. shares compounds with MEKK3 PB1 HTS. hit rate 1.8% among 5,900;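 active means binding response below 72% of control, or above a set upper limit, though filed actives all read lower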;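 further: 100% = DMSO only wells and 0% = binding blocked by excess unlabeled MEK5; lower values mean stronger disruption of MEK5 binding to MEKK3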
* marks the source's active call; other numbers are inactive results; i = inactive; · = no result given; [ ] = dose if it differs, or a comment.

SMILES	Mot1-301 SUMO	MEKK2mut PB1 HTS	CHT inh	MEKK3 PB1 HTS	CHT allo act	MEKK2 WT-MEK5	MEKK2wt confirm	MEKK2mut confirm	MEKK3-MEK5 inh
Cc1ccc(-c2nc(CN(C)C)cc(CN(C)C)c2O)cc1	4.6	14.0	i	105.0	i	111.0	·	·	·
CCC(C(=O)Nc1ccc(S(=O)(=O)N(C)C2CCN(C)CC2)cc1)c1ccccc1 (stereo not drawn)	1.0	·	·	·	·	·	·	·	·
CC(C)Cn1c(N)c(C(=O)COC(=O)c2ccccc2F)c(=O)n(C)c1=O	-15.3	-4.0	i	79.0	i	84.0	·	·	·
CCN(CC)CCNC(=O)c1ccc(NC(=O)c2ccc(F)cc2F)cc1	-20.2	3.0	i	98.0	i	102.0	·	·	·
CCCCCC(=O)Nc1cccc(C2=NOC3(C2)C[C@H](C(N)=O)N(C(=O)CC#N)C3)c1 (stereo partly drawn)	·	-14.0	·	1.0*[inhibitor]	·	1.0*[inhibitor]	99.0	-12.0	100.0
CN1CCN(c2ccccc2NC(=O)c2ccc(-c3ccc(Br)cc3)o2)CC1	-16.6	13.0	i	104.0	i	125.0	·	·	·
O=C(CSCc1ccc(Cl)c(Cl)c1)Nc1c[nH]c(=O)[nH]c1=O	5.5	0.0	i	71.0*[inhibitor]	i	104.0	105.0	-2.0	103.0
Cc1nc2c3cc(F)ccc3n(Cc3ccccc3F)c2s1	-6.9	-1.0	i	140.0*	i	109.0	89.0	-16.0	89.0
COc1ccccc1C(=O)NC(=S)Nc1cc(C(=O)O)ccc1C	3.9	-12.0	i	103.0	i	93.0	·	·	·
COCCNC(=O)CN(C)S(=O)(=O)c1ccc2c(c1)OCCO2	-32.0	-14.0	i	7.0*[inhibitor]	i	11.0*[inhibitor]	104.0	3.0	106.0
O=C(Cc1c(Sc2ccccc2)c2ccccc2n1Cc1ccccc1)NCCO	-24.5	0.0	i	103.0	i	102.0	·	·	·
Cc1ccc(C(=O)Cn2c(C(=O)OCCO)cc3ccccc32)cc1	-1.0	2.0	i	98.0	i	99.0	·	·	·
COc1cc(/C=N/NC(=S)NC(C)C)ccc1OCC(=O)Nc1c(C)cc(C)cc1C	-10.0	-2.0	i	97.0	i	100.0	·	·	·
CC(C)CCNC(=O)C(c1cccnc1)N(Cc1ccccc1)C(=O)Cn1nnc2ccccc21 (stereo not drawn)	164.0	0.0	i	102.0	i	101.0	·	·	·
NNc1cc(C(=O)O)ccc1Cl	2.7	-17.0	i	55.0*[inhibitor]	i	61.0*[inhibitor]	100.0	-4.0	101.0
Cc1ccc(-c2csc(NC(=O)C[n+]3cc(-c4ccc(C)cc4)n4c3CCC4)n2)cc1	-17.7	3.0	i	104.0	i	141.0*	207.0*	63.0	109.0
CCCc1nnc(NC(=O)CCC(=O)N2CCC(C)CC2)s1	-0.1	-3.0	i	93.0	i	96.0	·	·	·
Cc1ccc(NC(=O)c2cc(S(=O)(=O)NCCC3=CCCCC3)ccc2F)cc1	9.7	0.0	i	128.0*	i	109.0	98.0	-6.0	104.0
COc1ccc(CNCc2cccn2C)cc1	5.4	28.0*	i	111.0	i	120.0	110.0	0.0	98.0
O=S(=O)(NCCOc1ccccc1Cl)c1ccc2oc3ccccc3c2c1	0.9	·	i	·	i	·	·	·	·

Bioassay records deposited in PubChem by several laboratories.
